According to PubChem BioAssay (NCATS):
Inconclusive results are not listed. A call without a number means that no potency is given here. Activity calls are given as the source filed them. Calls follow the shape of the dose curve; as a rule, active = well fitted inhibition curve with a large enough effect; inconclusive = small, poorly fitted or top-dose-only effect; inactive = flat fitted curve, though single readings scatter.

Assay: P-glycoprotein substrates identified in KB-8-5-11 adenocarcinoma cell line, qHTS therapeutic library screen (AID 1346987); also: nearly all actives have a fitted effect of over 65% in size
Details: KB-8-5-11 (P-gp overexpressing) viability, CellTiter-Glo, 72 h; series mostly up to 44.5 µM
Source text: The ATP-binding cassette transporters P-glycoprotein (P-gp) is known to limit brain penetration of many chemotherapy drugs. […] As such, we developed a high-throughput screen (HTS) to identify substrates of P-gp from a series of chemical libraries including the National Center for Advancing Translational Sciences Pharmaceutical Collection NPC, 2,816 compounds), testing a total of 10,804 compounds, most of which have known mechanisms of action. We used the CellTiter-Glo viability assay to test library compounds against the parental KB-3-1 human cervical adenocarcinoma cell line and the colchicine-selected sub-line KB-8-5-11 that over-expresses P-gp. KB-8-5-11 cells were also tested in the presence of a P-gp inhibitor (tariquidar) to assess reversability of transporter-mediated resistance. Of the tested compounds, a total of 90 P-gp substrates were identified including 55 newly identified P-gp substrates. Substrates were confirmed using an orthogonal killing assay against HEK-293 cells transfected with P-gp. As exemplars, we confirmed that […] (cyclin-dependent kinase inhibitor); AT9283, (Janus kinase 2/3 inhibitor); ispinesib (kinesin spindle protein inhibitor); gedatolisib (PKI-587, phosphoinositide 3-kinase/mammalian target of rampamycin inhibitor); GSK-690693 (AKT inhibitor); and KW-2478 (heat shock protein 90 inhibitor) were substrates , and direct ATPase stimulation was assessed. ABCG2 was also found to confer high levels of resistance to AT9283, GSK-690693 and gedatolisib, while ispinesib, AT7519 and KW-2478 were weaker substrates.
The HeLa derivative cell line, KB-3-1, and its colchicine-selected, P-gp-overexpressing subline, KB-8-5-11 were maintained in DMEM with 10% FCS and Pen/Strep with glutamine at 37 degree C in 5% CO2. For KB-8-5-11 cells, colchicine was added to the medium at a concentration of 100 ng/mL. HEK-293 cells transfected with empty vector (pcDNA) or vector containing human ABCB1 (MDR-19) or ABCG2 (R-5) have been described previously (Robey, Lin, Qiu, Chan & Bates, 2011) and were maintained in EMEM supplemented with 10% FCS, Pen/Strep and glutamine with 2 mg/ml G418 to select for the expression of the transporter. Cultures were confirmed to be free of mycoplasma infection using the MycoAlert Mycoplasma Detection Kit (Lonza, Walkersville, MD). For the screen, assay medium was identical to culture medium except for KB-8-5-11 where colchicine was excluded from the medium.
All cell lines were plated into 1536-well plates at 500 cells/well in 5 uL media. Compounds were then pinned in dose-response using a 1536-head pin tool (Kalypsis, San Diego, CA) and plates were incubated at 37 degree C in 5% CO2 for an additional 72 h. CellTiter-Glo reagent (Promega) was dispensed into the wells, incubated for 5 min and luminescence was read on a ViewLux instrument (Perkin-Elmer). Cytotoxic compounds were defined as those that yielded a curve class of -1.1, -1.2, -2.1, -2.2, -2.3, or -2.4, a maximum response of >50% and an AC50 of < 10 uM. Cherry-picked hits from screening analysis were tested with both the KB pair of cell lines, and the pcDNA (empty vector control) and MDR-19 (P-gp overexpressing) pair were tested, in the absence and presence of tariquidar.
Potency is read from the fitted curve at half-maximal effect.

Structure (SMILES)	Potency
CCCCNc1ccc(C(=O)OCCN(C)C)cc1	inactive
CCNC(=O)N1CCN(CCCC(c2ccc(F)cc2)c2ccc(F)cc2)CC1	16.4 µM (active)
N[C@@H](COP(=O)(O)O)C(=O)O	inactive
NC(=O)c1cn(Cc2c(F)cccc2F)nn1	inactive
O=C(O)CCCCCCCC(=O)O	inactive
C[C@]12CC[C@@H]3c4ccc(O)cc4C[C@@H](CCCCCCCCCS(=O)CCCC(F)(F)C(F)(F)F)[C@H]3[C@@H]1CC[C@@H]2O (stereo not given in full)	inactive
Cc1nnc(SCC2=C(C(=O)O)N3C(=O)[C@@H](NC(=O)Cn4cnnn4)[C@H]3SC2)s1	inactive
CNCCCN1c2ccccc2CCc2ccccc21	inactive
O=C1CC2(CCCC2)CC(=O)N1CCCCN1CCN(c2ncccn2)CC1	9.2 µM (active)
NC(=O)N1c2ccccc2C=Cc2ccccc21	inactive
CC(=O)OCC1=C(C(=O)O)N2C(=O)[C@@H](NC(=O)Cc3cccs3)[C@H]2SC1	inactive
CCN1CCc2nc(N)oc2CC1	inactive
NC1=NCC2c3ccccc3Cc3ccccc3N12 (stereo not given)	inactive
Nc1c2c(nc3ccccc13)CCCC2O (stereo not given)	inactive
CCn1ccnc1CC1COc2ccccc2O1 (stereo not given)	inactive
C[N+](C)(C)CCOC(N)=O	inactive
NCCCNCCSP(=O)(O)O	inactive
CC(C)(Oc1ccc(CCNC(=O)c2ccc(Cl)cc2)cc1)C(=O)O	inactive
CC(C)(C)NCC(O)c1cc(O)cc(O)c1 (stereo not given)	inactive
CNC1(C)C2CCC(C2)C1(C)C (stereo not given)	inactive

Structure (SMILES)	Potency
O=C(CCNNC(=O)c1ccncc1)NCc1ccccc1	inactive
CCc1c(C)[nH]c2c1C(=O)C(CN1CCOCC1)CC2 (stereo not given)	inactive
C[C@]12CCC(=O)C=C1CC[C@@H]1[C@@H]2C(=O)C[C@@]2(C)[C@H]1CC[C@]2(O)C(=O)CO	inactive
Cc1nc2c([nH]1)c(=O)n(C)c(=O)n2Cc1ccco1	inactive
Nc1ncn([C@@H]2O[C@H](CO)[C@@H](O)[C@H]2O)c(=O)n1	8.2 µM (active)
COCC(=O)O[C@]1(CCN(C)CCCc2nc3ccccc3[nH]2)CCc2cc(F)ccc2[C@@H]1C(C)C	2.31 µM (active)
O=C(O)CN(CCN(CC(=O)O)CC(=O)O)CCN(CC(=O)O)CC(=O)O	inactive
CC(C(=O)O)c1ccc(CC2CCCC2=O)cc1 (stereo not given)	inactive
Cc1ccc(=O)n(-c2ccccc2)c1	inactive
CCN1CCC[C@H]1CNC(=O)c1c(O)c(Cl)cc(Cl)c1OC	inactive
CCCNC(C)C(=O)Nc1ccccc1C (stereo not given)	inactive
COc1cc(Cc2cnc(N)nc2N)cc(OC)c1OC	inactive
C[C@H](CS)C(=O)N1CCC[C@H]1C(=O)O	inactive
c1ccc2c(c1)CCCC2C1=NCCN1 (stereo not given)	inactive
CCO/C([O-])=N/c1c[n+](N2CCOCC2)no1	inactive
COC(=O)C1=C(C)NC(C)=C(C(=O)OC(C)(C)CN(C)CCC(c2ccccc2)c2ccccc2)C1c1cccc([N+](=O)[O-])c1 (stereo not given)	9.2 µM (active)
CCN(CC)CCNC(=O)c1cc(S(C)(=O)=O)ccc1OC	inactive
CN/C(=C\[N+](=O)[O-])NCCSCc1ccc(CN(C)C)o1	inactive
CCCCCN(CCCCC)C(=O)C(CCC(=O)O)NC(=O)c1ccc(Cl)c(Cl)c1 (stereo not given)	inactive
O=C(O)CN(CCOCCOCCN(CC(=O)O)CC(=O)O)CC(=O)O	inactive
